Test results taken from PubChem BioAssay AID1159580 (chemical genetic matrix, 2015).
Where “and” joins values, the source holds several entries; their conditions need not be identical. Identical values can stand only once. Among all 5,500 compounds or so, about 2,000 (36%) were called active. Inconclusive results (about 18%) are left out. No stated cut-off is given here; in the data, active means normalized growth mostly below about 0.91 (no sharp cut-off); inconclusive means no clear call, values can overlap the other calls; inactive means mostly above about 0.92. The list shows a part of the results.

Test: chemical genetic growth profiling, strain panel (AID 1159580);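 further: tested at 20 µM; growth read once vehicle control cultures reached saturation at 30 °C; 1 = growth at the plate median or of vehicle wells; lower values mean less growth of the strain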
Conditions: S. cerevisiae deletion strains, growth OD

Measured: normalized growth

CC(=O)Oc1ccc(C(c2ccc(OC(C)=O)cc2)c2ccccn2)cc1
inactive: locus YAL021C, strain ccr4, active compounds read low 1.02 | locus YAL026C, strain drs2, active compounds read low 1.02 | locus YAL030W, strain snc1, active compounds read low 1.01 | locus YBL061C, strain skt5, active compounds read low 1.01 | locus YBR009C, strain hhf1, active compounds read low 1.04 | locus YBR021W, strain FUR4, active compounds read low 0.998 | locus YBR023C, strain chs3, active compounds read low 1.02 | locus YBR171W, strain sec66, active compounds read low 1.02 | locus YBR229C, strain ROT2, active compounds read low 0.969 | locus YBR231C, strain swc5, active compounds read low 0.997 | locus YBR279W, strain paf1, active compounds read low 1.01 | locus YCL011C, strain gbp2, active compounds read low 1.02 | locus YCL016C, strain dcc1, active compounds read low 1.02 | locus YCL029C, strain bik1, active compounds read low 0.988 | locus YCL069W, strain vba3, active compounds read low 1.01 | locus YCR088W, strain abp1, active compounds read low 1.02 | locus YDL005C, strain med2, active compounds read low 1.01 | locus YDL035C, strain GPR1, active compounds read low 1.03 | locus YDL040C, strain nat1, active compounds read low 1.01 | locus YDL074C, strain BRE1, active compounds read low 0.995 | locus YDL101C, strain DUN1, active compounds read low 0.974 | locus YDL185W, strain tfp1, active compounds read low 0.993 | locus YDL192W, strain arf1, active compounds read low 0.984 | locus YDR001C, strain nth1, active compounds read low 1.02 | locus YDR069C, strain doa4, active compounds read low 1.01 | locus YDR101C, strain arx1, active compounds read low 0.996 | locus YDR137W, strain rgp1, active compounds read low 1.02 | locus YDR150W, strain NUM1, active compounds read low 0.99 | locus YDR159W, strain sac3, active compounds read low 0.993 | locus YDR162C, strain NBP2, active compounds read low 1.03 | locus YDR195W, strain ref2 0.985 | locus YDR297W, strain sur2, active compounds read low 1.02 | locus YDR318W, strain mcm21, active compounds read low 0.994 | locus YDR334W, strain swr1, active compounds read low 1.02 | locus YDR335W, strain msn5, active compounds read low 1.02 | locus YDR388W, active compounds read low 0.987 | locus YDR392W, strain spt3, active compounds read low 1.03 | locus YDR502C, strain sam2, active compounds read low 0.999 | locus YEL003W, strain gim4, active compounds read low 1.02 | locus YEL037C, strain rad23, active compounds read low 1.02 | locus YEL061C, strain CIN8 (second series), active compounds read low 1.01 | locus YEL061C, strain CIN8, active compounds read low 0.99 | locus YER015W, strain faa2, active compounds read low 1.01 | locus YER016W, strain bim1, active compounds read low 1.03 | locus YER110C, active compounds read low 0.977 | locus YER111C, strain swi4, active compounds read low 1.01 | locus YER155C, strain BEM2 (second series), active compounds read low 1.03 | locus YER155C, strain BEM2, active compounds read low 0.983 | locus YER167W, strain BCK2, active compounds read low 1 | locus YFR010W, strain ubp6, active compounds read low 0.996 | locus YGL078C, strain dbp3, active compounds read low 0.991 | locus YGL086W, strain mad1, active compounds read low 0.982 | locus YGL167C, strain pmr1, active compounds read low 1.03 | locus YGL173C, strain kem1, active compounds read low 1.02 | locus YGL227W, strain vid30, active compounds read low 1.01 | locus YGL240W, strain doc1, active compounds read low 1 | locus YGL248W, strain PDE1, active compounds read low 0.966 | locus YGL253W, strain hxk2, active compounds read low 1.03 | locus YGR135W, strain pre9, active compounds read low 0.996 | locus YGR229C, strain SMI1, active compounds read low 1.01 | locus YGR252W, strain gcn5, active compounds read low 0.961 | locus YHR013C, strain ard1, active compounds read low 1.06 | locus YHR027C, strain rpn1, active compounds read low 1.02 | locus YHR030C, strain SLT2, active compounds read low 0.99 and 1.02 | locus YHR079C, strain IRE1 (second series), active compounds read low 0.993 | locus YHR079C, strain IRE1, active compounds read low 0.983 | locus YHR094C, strain hxt1, active compounds read low 0.989 | locus YHR129C, strain ARP1, active compounds read low 0.989 | locus YHR142W, strain chs7, active compounds read low 1.01 | locus YHR200W, strain rpn10, active compounds read low 0.984 | locus YIL066C, strain RNR3, active compounds read low 1.02 | locus YIL073C, strain SPO22, active compounds read low 1.01 | locus YIL125W, strain kgd1, active compounds read low 0.985 | locus YIR030C, strain dcg1, active compounds read low 0.999 | locus YJL092W, strain hpr5, active compounds read low 1.01 | locus YJL095W, strain BCK1 (second series), active compounds read low 1.03 | locus YJL095W, strain BCK1, active compounds read low 0.975 and 1 | locus YJL115W, strain asf1, active compounds read low 1.01 | locus YJL129C, strain trk1, active compounds read low 1.03 | locus YJL134W, strain LCB3, active compounds read low 0.987 | locus YJL154C, strain vps35, active compounds read low 1.01 | locus YJL164C, strain tpk1, active compounds read low 1.02 | locus YJL166W, strain qcr8, active compounds read low 1 | locus YJL168C, strain set2, active compounds read low 0.985 | locus YJL187C, strain SWE1 (second series), active compounds read low 0.967 | locus YJR043C, strain POL32, active compounds read low 1.02 | locus YJR066W, strain TOR1, active compounds read low 0.976
